Hits are enriched below; roughly 3.5% of the tested compounds scored in any of these assays.
KCNK9 block: inhibitors of human KCNK9 two-pore domain potassium channel; actives 1.2% (n = 310,000); B-score at 10 µM; HEK293 KCNK9, FluxOR thallium flux fluorescence; stronger effect = lower value; Q9NPC2;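 active = ratio B-score over 3 SD below the library mean, with starting fluorescence within 5 SD of its mean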;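 also: negative B-score means less thallium flux so channel inhibition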
KCNK3 block: human KCNK3 channel inhibition, primary screen; O14649; CHO-KCNK3 thallium flux, FluxOR fluorescence; stronger effect = lower value; B-score at 10 µM; actives 0.84% (n = 340,000); AID 602410;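 active = B-score under library mean minus 4 SD, starting fluorescence ratio at most library mean plus 5 SD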;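 also: more negative B-score means stronger inhibition of thallium flux through KCNK3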
TMEM16A act: activators or potentiators of mouse TMEM16A chloride channel; Q8BHY3; HEK293 TMEM16A/YFP-H148Q/I152L, iodide quench fluorescence; stronger effect = lower value; B-score at 10 µM; actives 0.3% (n = 340,000); AID 623877;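 active = fluorescence-ratio B-score plate-corrected deviation score at least 3 library SD below zero, with starting fluorescence score within 5 deviations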;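 also: channel opened by trigger with iodide after compound preincubation; score built on the fluorescence ratio of max minus min over baseline; more negative score means more quench and so TMEM16A activation or potentiation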
Kir21 block: blocks the mouse Kir2.1 inward-rectifier potassium channel | P35561 | AID 1672 | B-score at 10 µM | HEK293-Kir2.1, FluxOR thallium flux fluorescence; stronger effect = lower value | actives 0.85% (n = 310,000);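 active = fluorescence ratio B-score at or below minus 3 SD of library scores, with starting-brightness B-score within 2 SD, cut at about -4.2 in these data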;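 also: channel flux triggered by added potassium and thallium sulfate stimulus; B-score of peak minus minimum fluorescence over baseline after thallium stimulus; more negative B-score means stronger Kir2.1 block with less thallium influx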
TMEM16A inh: inhibitors of mouse TMEM16A calcium-activated chloride channel; Q8BHY3; HEK293 TMEM16A/YFP iodide influx fluorescence, ionomycin; normalized B-score (activity score, 25-100; higher = stronger inhibition) at 10 µM; actives 1.2% (n = 310,000); AID 588511;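 active = ratio plate-corrected score three or more library SD toward inhibition, starting fluorescence score within five deviations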;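 also: score derived from kinetic fluorescence span divided by baseline fluorescence per well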
* hit, by the source's call; i = inactive; nt = not tested or not shown.

SMILES	KCNK9 block	KCNK3 block	TMEM16A act	Kir21 block	TMEM16A inh
O=C(Cc1ncc(C(F)(F)F)cc1Cl)Nc1ccc(F)cc1	i	i	i	2.6	i
COc1ccc(CN(CCC(c2ccc(F)cc2)C2CCOC(C)(C)C2)C(=O)c2ccco2)cc1 (configuration not stated)	-11*	i	i	-0.62	i
CCN=c1scc(-c2ccco2)n1/N=C/c1ccc(O)cc1	i	i	i	0.79	i
CCOC(=O)CN1C(=O)N[C@@H](CCc2ccccc2)C(C(C)=O)=C1C	i	nt	nt	-1.6	i
CCOc1ccc(NS(=O)(=O)c2ccc(C)c(C(=O)NCCCn3ccnc3)c2)cc1	i	i	i	-0.03	i
Cc1ccc(/C=N/n2c(C)nc3ccccc3c2=O)s1	i	nt	nt	-0.66	i
Cc1ccccc1CN1CCN(S(C)(=O)=O)CC1	i	i	i	-0.4	i
Cc1ccc2oc(-c3cccc(NC(=O)Cn4cnc5c(=O)n(C)c(=O)n(C)c54)c3)nc2c1	i	nt	nt	-2.7	100*
OC(CNCc1ccccc1)(c1ccccc1)c1ccccc1	i	i	i	-4.6*	i
Cc1ccc(S(=O)(=O)N2CCC(=O)N(C(COCc3ccc(Cl)cc3Cl)Cc3ccccc3)CC2)cc1 (configuration not stated)	i	i	-29*	1.2	i
Cc1ccccc1OCC(O)CN(CCO)Cc1ccccc1 (configuration not stated)	i	i	-38*	-1.4	i
Cc1ccc(C(c2nnnn2CC2CCCO2)N2CCN(Cc3ccccc3)CC2)cc1 (configuration not stated)	i	i	i	0.11	i
Cc1nn(CCc2nn[nH]n2)c2nc(-c3ccc(C4CCCCC4)cc3)cc(C(F)(F)F)c12	i	i	i	2.5	100*
CCc1ccc2c(CC(=O)NNC(=O)c3ccncc3)coc2c1	nt	i	i	nt	nt
COc1ccc(CNCc2cccc(OC)c2OC)cc1Br	i	i	i	-5*	i
CCCCN(C(=O)c1ccc(S(=O)(=O)N2CCC(C)CC2)cc1)C1CCS(=O)(=O)C1 (configuration not stated)	i	i	i	-0.12	i
COc1ccc2ncc(S(=O)(=O)c3ccccc3)c(N3CCN(c4ccccc4)CC3)c2c1	i	i	i	0.56	i
CCOC(=O)Cn1c(=NC(=O)CSC(C)=O)sc2cc(OC)ccc21	-8.1*	i	i	0.52	i
O=C(O)c1ccccc1Nc1cccc(OCc2ccc3ccccc3n2)c1	nt	i	i	nt	100*
CC(C)Cn1c(N)c(C(=O)COC(=O)C2CC(=O)N(Cc3ccccc3Cl)C2)c(=O)n(C)c1=O (configuration not stated)	i	i	-4.6*	-0.08	i
O=C1CSC(c2ccccn2)N1c1ccc2ccccc2c1 (configuration not stated)	i	i	i	0.85	i
CCN(c1ccccc1)S(=O)(=O)c1ccc(Cl)nc1	i	i	i	-4.3*	i
CC1Cc2cc(/C(O)=C3/C(=O)C(=O)N(CCCN4CCOCC4)C3c3ccc(C(C)C)cc3)ccc2O1 (configuration not stated)	i	i	i	-0.31	i
Cc1cc(NC(=O)c2sccc2C)n(-c2nc3ccccc3[nH]2)n1	-7*	i	i	1.8	i
O=C(c1cccc(F)c1F)N1CCCC1	i	i	i	0.02	i
SMILES	KCNK9 block	KCNK3 block	TMEM16A act	Kir21 block	TMEM16A inh
COc1ccc(S(=O)(=O)N2CCOCC2)cc1NC(=O)CSc1nnc2ccccn12	i	nt	nt	1.6	i
Cc1ccc(Cl)cc1N(CC(=O)NC(C)c1ccccc1)S(C)(=O)=O (configuration not stated)	i	i	i	-0.56	i
Cc1ccc(S(=O)(=O)CCC(=O)Nc2sccc2C#N)cc1	i	i	i	-4.6*	i
Cc1[nH]c2ccccc2c1C(=O)CSC(=S)N1CCCCC1	i	i	-12*	0.44	i
Cc1cc(N2CCCCC2)nc(NCc2ccccc2)n1	i	i	i	-6.7*	i
CCOC(=O)c1c(NC(=O)CSc2nnc(-c3ccc(C)cc3)o2)sc(C(C)=O)c1C	nt	-10*	i	nt	i
COc1cccc(/C=C/c2nc(S(=O)(=O)c3ccccc3)c(N(C)C)o2)c1	i	i	i	-0.78	i
c1ccc(-c2nnsc2-c2ccccc2)cc1	i	i	i	-3.3	i
CCc1nc(SCc2ccc(OCC(C)C)cc2)n[nH]1	i	i	i	-0.1	i
CC(=O)c1ccccc1OC(=O)c1ccc(-c2ccccc2)cc1	-6.7*	i	i	-2.6	i
Cc1ccc(NC(=O)c2cccs2)cc1NC(=O)c1ccccc1Cl	i	i	i	0.54	i
COc1ccc(CC(=O)OCN2C(=O)c3ccccc3C2=O)cc1OC	i	i	i	-0.42	i
COc1ccc(C(CCNCc2ccc(OC)c(OC)c2)c2ccc(F)cc2)cc1 (configuration not stated)	i	i	i	-4.5*	i
CCCCCc1ccc(OCCCC[n+]2ccc(C)cc2)c(CCCCC)c1	-7.2*	i	i	-9.1*	100*
CC1Cc2ccccc2N1Cc1ccc([N+](=O)[O-])cc1 (configuration not stated)	i	i	i	-0.84	i
CC1CCC(NC(=O)Cn2cnc3sccc3c2=O)CC1 (configuration not stated)	nt	i	-4.8*	nt	nt
COc1ccc(CN2CCC(Oc3ccc(C(=O)N4CCCC4)cc3)CC2)c(F)c1	i	i	i	-2.9	i
CCC(=O)c1ccc(N2CCN(C(=O)c3ccc(F)cc3)CC2)c(F)c1	i	i	i	0.34	25*
CCOc1ccc(NC(=O)c2ccco2)cc1	i	i	i	0.03	i
CCC(C)c1ccccc1OCCCNC1CCCC1 (configuration not stated)	i	i	i	-5.9*	i
O=C(COC(=O)C1CC(=O)N(Cc2ccccc2)C1)c1ccc(F)cc1 (configuration not stated)	i	i	i	-0.11	i
O=C(OCC(=O)N1CCN(C(=O)c2ccco2)CC1)c1cc(-c2ccc(Cl)c(Cl)c2Cl)nc2ccccc12	i	i	i	1.6	i
Cc1onc(-c2ccccc2)c1C(=O)Nc1cccc(S(=O)(=O)N2CCCCC2)c1	nt	i	i	nt	nt
Cc1ccc(CNc2nc3ccccc3n2C)cc1	i	i	i	-6.4*	i
CCn1cc(CN2CCCC(CO)(Cc3ccc(F)cc3)C2)c2ccccc21 (configuration not stated)	i	i	i	-5.2*	i
O=C(Nc1ccc([N+](=O)[O-])cc1)/C(=C/c1cccc([N+](=O)[O-])c1)NC(=O)C1CCCCC1	-6.9*	i	i	-0.32	i
Cc1ccc(-n2c(SCC(=O)Nc3cccc(S(=O)(=O)NC4=NCCCCC4)c3)nc3ccccc3c2=O)cc1C	i	i	i	-0.59	i
COc1ccc(C(C(=O)NC(C)(C)C)N(CCc2ccccc2)C(=O)CCC(=O)Nc2cc(C)on2)cc1 (configuration not stated)	i	i	i	0.94	i

Bioassay records deposited in PubChem by Johns Hopkins Ion Channel Center.
